# Source: PubChem BioAssay (NCI)
# Compounds without any hit were thinned out: in the full panel of roughly 83,000, 20% have a hit.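 48-hour exposure, single concentration, 96-well plates; percent growth endpoint where 0 means no net growth. Active: below 10.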 Unmarked numbers belong to inactive results. The source made the active and inactive calls.
# Tests used:
# Test in all cases: NCI-60 one-dose screen, 48 h (100 = growth as untreated, 0 = no growth, -100 = all killed)
# Conditions in all cases: 10 µM unless noted
# T-47D breast = test system: T-47D breast
# BT-549 breast = test system: BT-549 breast
# MDA-MB-435 melanoma = test system: MDA-MB-435 melanoma
# SW-620 colon = test system: SW-620 colon
# MCF7 breast = test system: MCF7 breast
# HCT-116 colon = test system: HCT-116 colon
# HCC-2998 colon = test system: HCC-2998 colon
# KM12 colon = test system: KM12 colon
Structure (SMILES),growth (T-47D breast),growth (BT-549 breast),growth (MDA-MB-435 melanoma),growth (SW-620 colon),growth (MCF7 breast),growth (HCT-116 colon),growth (HCC-2998 colon),growth (KM12 colon)
CN1CCN(c2ccc(/C=N/Nc3nc4ccccc4c(=O)n3-c3ccccc3)cc2)CC1,92.6%,108%,104%,99.6%,93.3%,99%,103%,99.8%
CCO/C=N/C1=C(C#N)C(c2ccc(Cl)cc2)c2sc3c(C)cccc3c2O1 (stereo not given),33.5%,38.8%,-49.6% (active),26.5%,14.5%,14.8%,9.57% (active),15.2%
COc1ccc(-c2nc3ccc(-c4nnc(SCC(=O)Nc5ccc(C(=O)/C=C/c6ccc(Cl)cc6)cc5)o4)cc3[nH]2)cc1,92.8%,98.2%,99.3%,97%,78%,100%,115%,103%
COc1ccc([C@H]2[C@H](O)C(=O)N2c2cc(OC)c(OC)c(OC)c2)cc1F,68.7%,-21.1% (active),-10.4% (active),22.2%,11%,0.995% (active),10.9%,9.99% (active)
COc1ccc(-n2c(SCc3nnc(NC(=O)c4ccc(Br)cc4)s3)nc3cc(OC)c(OC)cc3c2=O)cc1,112%,137%,87.5%,95.7%,85.6%,96.2%,88.2%,90.6%
NS(=O)(=O)c1ccc(-n2cc(CN3CCCCC3)nn2)cc1,110%,108%,106%,106%,96.9%,107%,106%,95.3%
NC(N)=Nc1ccc(Oc2cccc(Nc3ccc(Cl)c(C(F)(F)F)c3)c2)cn1,15.1%,16.5%,-86.2% (active),-69.8% (active),-60.3% (active),-69.4% (active),-86.1% (active),-81.8% (active)
COc1cc(/C=C2\C(=O)Nc3cc(Cl)ccc32)ccc1OCc1ccc(F)cc1,94.1%,95.7%,103%,98.2%,57.1%,92.9%,96.8%,102%
O=C(CN1CCN(c2cc(=O)n(-c3ccccc3)c3ccccc23)CC1)Nc1ccc(F)cc1,30.2%,59.1%,65.4%,91.6%,37.9%,58.7%,94.4%,72.9%
O=C(NCc1ncc[nH]1)c1ccc(-c2nc3ccc4[nH]ncc4c3c3c2CCCC3)cc1,-3.92% (active),0.679% (active),14.6%,5.4% (active),1.62% (active),-4.57% (active),12.8%,4.99% (active)
NC(=O)c1c(NC(=O)c2ccc(F)cc2F)sc2c1CCC(=O)C2,32.9%,42.2%,74.1%,19.1%,51.8%,11.3%,89.5%,17.2%
CCc1nn2c(C)cc(C)nc2c1Cc1ccc(/C=C/CN2CCN(CCOCCOCCN3CCN(C/C=C/c4ccc(Cc5c(CC)nn6c(C)cc(C)nc56)cc4)CC3)CC2)cc1,-36.4% (active),79.7%,-78.3% (active),-50.4% (active),-85.8% (active),-84.1% (active),-61.9% (active),35.2%
COc1ccc(CCOc2cc3c(cc2OC)CCN(C(=O)NCc2cocn2)C3c2ccc(C)cc2C)cc1 (stereo not given),49%,-17% (active),8.73% (active),23%,13.5%,6.95% (active),11.5%,11.4%
C#CCNC1CCC(c2csc(C#C)n2)=C1C (stereo not given),65.3%,86.3%,99.2%,108%,61.1%,80.9%,107%,19.1%
Cc1cc(C)c(N2C(=O)CC(Nc3ccc(Cl)cc3Cl)C2=O)c(C)c1 (stereo not given),93.7%,112%,102%,102%,91%,104%,118%,105%
COc1ccc(C(=O)c2c(N)c(C#N)cn2-c2ccccc2OC)cc1,32.1%,64.5%,-27.8% (active),20.3%,13.9%,22.2%,48%,27.5%
Cc1ccc(N2C(=O)/C(=C/C=C/c3ccco3)SC2=S)cc1,71.6%,126%,90.6%,90.1%,66.4%,94.2%,101%,95.4%
O=C(NNc1nc2cc(F)ccc2n2cccc12)c1ccncn1,4.38% (active),21.9%,31.5%,22.7%,7.62% (active),18.3%,53.2%,23.1%
CC1(C)CC[C@]2(C(=O)N3CCOCC3)CC[C@]3(C)C(=CC[C@@H]4[C@@]5(C)C/C(=C/c6ccco6)C(=O)C(C)(C)[C@@H]5CC[C@]43C)[C@@H]2C1,75.7%,97.4%,88.7%,74.1%,64%,62.1%,103%,95.7%
CNC(=O)c1cc(-c2ccc(NS(=O)(=O)c3ccc(C)cc3)cc2)nc2cccnc12,98%,110%,109%,107%,72.9%,111%,108%,101%
CCNC(=O)Oc1ccc(/C(=C(/C)c2ccccc2)c2ccc(OCCN3CCCCCC3)cc2)cc1,2.6% (active),-3.35% (active),-35.5% (active),-42.9% (active),7% (active),-78% (active),25.3%,5.22% (active)
CN1CCN(Cc2ccc(NC(=O)c3cncc(C#Cc4cnc5ccc(N6CCN(C)CC6)nn45)c3)cc2C(F)(F)F)CC1,110%,73%,-87.5% (active),-74.9% (active),-76.2% (active),-20.1% (active),54.8%,-78.8% (active)
COC(=O)c1[nH]nc2c1C1(C(=O)c3cccc4cccc1c34)C(C#N)=C(N)O2 (stereo not given),104%,124%,106%,100%,84.3%,101%,106%,97.8%
O=C1Nc2ccccc2/C1=C/c1ccc(CO)n1-c1ccc(Cl)cc1,62.9%,55.3%,-25.5% (active),32.4%,24.1%,23.8%,78.3%,13.4%
Cn1ccnc1C(=O)/C=C/C=C/c1ccc(C(=O)Nc2ccc(F)cc2)cc1,28.2%,36.3%,4.45% (active),-2.98% (active),13.3%,-36.3% (active),66.4%,17.1%
CC/C(=C/c1c(O)cccc1OC)c1ccc2c(OC)cccc2[o+]1,106%,98.5%,97.7%,101%,86.4%,104%,106%,98.9%
NS(=O)(=O)c1ccc(Nc2nc(SCc3ccccc3)nc3ccccc23)cc1,24.8%,66.7%,76.8%,61%,54.3%,53.2%,83%,27.8%
Cn1ccnc1C(=O)/C=C/c1ccc(CNC(=O)c2ccc(S(F)(F)(F)(F)F)cc2)cc1,25%,35.6%,55.5%,9.31% (active),13.3%,-17.1% (active),11.5%,13%
CN1CCN(c2nc(-c3csc(-c4ccccc4)n3)cc3ccccc23)CC1,-23.3% (active),96.2%,7.31% (active),-19.1% (active),9.31% (active),2.27% (active),-84.7% (active),18.7%
CCNC(=O)N1CCc2cc(OC)c(OCCc3ccc(OC)cc3)cc2C1c1ccc(Cl)cc1C (stereo not given),57%,-1.91% (active),15.9%,21.4%,16.3%,9.84% (active),17.1%,16.5%
